These results are taken from PubChem BioAssay AID2023 (NMMLSC, 2009).

SMILES strings stand for the structures. Hit rate of the full screen: of about 320,000 compounds, about 1,100 (0.34%) were called active.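 Rule for the calls: active = GFP response vs DMSO above a set limit, about the screen mean plus 3 SD (cut at about 150% in these data); inconclusive = under 70 cell events counted for the yeast strain; inactive = the rest.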 This excerpt belongs to a sample that is enriched for actives.

The test can be described thus: modulators of LAP4-GFP expression in yeast, primary screen, S. cerevisiae, multiplex flow cytometry, MLPCN library (AID 2023). The conditions noted are these: 3 h, at 10 µM, hits give high values, median GFP as percent of DMSO wells. (Flow cytometry measures light scatter and fluorescence of single cells or particles in a stream.)
Regarding `O=C(c1ccccc1)c1ccc(C(=O)N2CCN(c3ccccc3)CC2)cc1`, the GFP response vs DMSO was 78.1% (inactive). The same measure for `O=[N+]([O-])c1ccc(S(=O)(=O)Nc2cccc(-c3ccc(N4CCCC4)nn3)c2)cc1`: 100% (inactive). The same measure for `Cc1cccnc1NC(=O)c1cccc(S(=O)(=O)N2CCN(c3ccc(F)cc3)CC2)c1`: 87.3% (inactive); for `N/C(=N\OC(=O)CCC1CCCCC1)c1ccccn1`: 92.5% (inactive).

As for `COc1ccccc1CNC(=O)CNC(=O)c1cn(-c2ccccc2OC)c(=O)c2ccccc12`, the GFP response vs DMSO is 95.4% (inactive). The same measure for `Cc1ccc(NC(=O)N2CCSc3ccccc32)cc1`: 96.8% (inactive); for `CCOc1ccc(C(c2c(C)[nH][nH]c2=O)c2c(C)[nH][nH]c2=O)cc1OCC`: 128% (inactive). As for `COc1cccc(CCNC(=O)COc2cccc3c2OC(C)(C)C3)c1`, the GFP response vs DMSO was 113% (inactive).

With `CC1C=CCC2C(=O)N(c3cccc(C(=O)N4CCCCCC4)c3)C(=O)C12` (configuration not stated), the GFP response vs DMSO was 97.9% (inactive).

Consider `Nc1ccccc1SC(C[N+](=O)[O-])c1ccccc1` (configuration not stated), for which the GFP response vs DMSO is 209% (active). Turning to `COc1ccc(-c2nn(-c3ccccc3)cc2/C=N/Nc2ccccn2)cc1OC`, the GFP response vs DMSO is 96.4% (inactive). As for `Clc1cccc(CN2COc3c(cc(Cl)c4cccnc34)C2)c1`, the GFP response vs DMSO was 182% (active). As to `O=C(CCC1CCN(C(=O)c2cccc(Cl)c2F)CC1)Nc1ccccc1`, the GFP response vs DMSO was 106% (inactive).

On to `Cc1cc(O)c(C(=O)/C=C/c2c(F)c(F)c(F)c(F)c2F)c(=O)o1`, for which the GFP response vs DMSO is 152% (active). `CC(=O)Nc1ccc(Nc2nc3c(S(=O)(=O)c4ccc(C)c(C)c4)nnn3c3ccccc23)cc1`: the GFP response vs DMSO was 89.9% (inactive). The result for `CCOC(=O)c1ccccc1NC(=S)N1CCC(C(N)=O)CC1` reads 111% (inactive). The same measure for `O=c1[nH]c(CN2CCOCC2)nc2cc(Cl)ccc12`: 92.7% (inactive); for `COC(=O)Cn1cc(/C=C/[N+](=O)[O-])c2ccccc21`: 164% (active); for `Nn1c(Cc2cccc3ccccc23)nnc1SCC(=O)N1CC(=O)Nc2ccccc21`: 99.1% (inactive).

For the compound `Cc1cc(C)c(OCC(=O)N(Cc2cccs2)C2CCS(=O)(=O)C2)c(C)c1` (configuration not stated), the GFP response vs DMSO is 98.7% (inactive). As to `Cc1ccc(S(=O)(=O)c2nnn3c2nc(N2CCN(c4ccccn4)CC2)c2ccccc23)cc1`, the GFP response vs DMSO was 104% (inactive). The result for `COC(=O)c1ccc(/C=C2/C(=O)Oc3ccccc32)cc1` reads 93.2% (inactive); that for `CN(C)c1nc(=Nc2cccc(Cl)c2)ss1`, 191% (active). The same measure for `Cc1cc(N)n2nc(-c3ccc(C(C)(C)C)cc3)cc2n1`: 77.9% (inactive). `O=C(CSc1ncn[nH]1)N/N=C/c1ccc(F)cc1`: the GFP response vs DMSO is 117% (inactive). For the compound `Cc1cccc[n+]1CC(=O)c1ccccc1`, the GFP response vs DMSO was 91.6% (inactive). `NC(=O)Cc1nc2scc(-c3ccc(Cl)cc3)c2c(=O)[nH]1`: the GFP response vs DMSO is 95.5% (inactive). Turning to `Cc1ccc(OCC(=O)NCCCNC(=O)c2ccco2)cc1C`, the GFP response vs DMSO is 90% (inactive). The result for `CCCn1nc(C(=O)Nc2ccc3nc(C)sc3c2)c2ccccc2c1=O` reads 102% (inactive); that for `O=C(Nc1cccnc1Cl)c1cc(-c2cccc(Cl)c2)on1`, 98.9% (inactive). The same measure for `CCc1ccc2c(c1)C1(NN=C(c3ccccc3)S1)C(=O)N2` (configuration not stated): 169% (active); for `CCc1c(C)c2ccc(OC3CCCCC3=O)cc2oc1=O` (configuration not stated): 99.3% (inactive); for `CCCn1nc(C(=O)NNC(=O)CCOc2ccccc2OCC)c2ccccc2c1=O`: 217% (active). Take `CN/C(=C\[N+](=O)[O-])NCCSCc1csc(CN(C)C)n1`: the GFP response vs DMSO was 95.9% (inactive). The same measure for `Cc1ccn(-c2cccc(-n3ccc(C)n3)n2)n1`: 100% (inactive); for `O=C(O)CCn1c(Cc2ccccc2)nc2ccccc21`: 88.9% (inactive); for `Cc1ccc2cccc(S(=O)(=O)N3CCN(c4ccccc4F)CC3)c2n1`: 110% (inactive). Consider `O=C(COC(=O)c1cccnc1Cl)NC12CC3CC(CC(C3)C1)C2`, for which the GFP response vs DMSO was 104% (inactive). The result for `CCN(c1ccccc1)S(=O)(=O)c1cc2c(cc1C)n(C)c(=O)c(=O)n2C` reads 99.4% (inactive). The result for `Cc1nc([N+](=O)[O-])nn1C12CC3CC(CC(Br)(C3)C1)C2` reads 109% (inactive); that for `CCC(C)Sc1nnc(-c2c[nH]c3ccccc23)n1CCOC` (configuration not stated), 90.4% (inactive). Turning to `COc1ccc(Cl)cc1NC(=O)CN(C)C(=O)CCCc1c[nH]c2ccccc12`, the GFP response vs DMSO is 99.5% (inactive). In the case of `Oc1cccc(/C=N/Nc2ccc(Cl)nn2)c1O`, the GFP response vs DMSO was 89.6% (inactive). The result for `COC(=O)c1cn(CC(=O)NCc2cccs2)c2ccccc12` reads 95% (inactive); that for `Cc1cccc(C)c1N1CCN(S(=O)(=O)N2CCOCC2)CC1`, 110% (inactive).

With `O=C(CCC(=O)OCc1cccc(C(=O)Oc2ccccc2)c1)Nc1cccc2ccccc12`, the GFP response vs DMSO is 104% (inactive). The same measure for `O=C(c1ccc(Cl)c([N+](=O)[O-])c1)N1CCN(c2ccccc2)CC1`: 165% (active).

As for `COc1ccccc1N(CCOc1ccccc1)S(=O)(=O)c1ccccc1`, the GFP response vs DMSO is 103% (inactive). The same measure for `COc1ccc(N(CC(=O)NCC2CCCO2)C(=O)CCC(=O)Nc2nccs2)c(OC)c1` (configuration not stated): 91.8% (inactive); for `Cc1ccc(C2CCN(C(=S)Nc3cccc(Cl)c3)C2)cc1` (configuration not stated): 158% (active).

In the case of `Cc1ccc(C(=O)NCC(=O)NC2CC2)cc1`, the GFP response vs DMSO is 97.3% (inactive). The same measure for `CCOc1ccc(NC(=S)NC(=O)/C=C/c2ccc(OC)cc2)c([N+](=O)[O-])c1`: 95.5% (inactive). For the compound `COc1cccc(/C=N/Nc2ncc(C(F)(F)F)cc2Cl)c1O`, the GFP response vs DMSO is 184% (active). On to `O=C(Nc1cccnc1)c1ccc(Cl)c([N+](=O)[O-])c1`, for which the GFP response vs DMSO is 119% (inactive).

In the case of `COc1ccc(S(=O)(=O)N2CCN(CC(=O)N3CCOCC3)CC2)cc1OC`, the GFP response vs DMSO was 95% (inactive). The result for `O=Cc1c(NCCCN2CCCC2=O)c2ccccc2[nH]c1=O` reads 100% (inactive); that for `Cc1cccc([C@@H]2[C@@H]3C(=O)N(Cc4ccccc4)C(=O)[C@@H]3[C@]3(C)C(=O)N(c4ccc(Br)cc4)C(=O)N23)c1`, 98.8% (inactive); that for `O=C(CSc1ncnc2sccc12)N1CCN(C(=O)c2cccs2)CC1`, 107% (inactive). The same measure for `Cc1cccc(NC(=O)CSc2nnc(CCNC(=O)OC(C)(C)C)o2)c1C`: 95.1% (inactive); for `Oc1ccc(Br)cc1/C=N/Nc1ccccn1`: 287% (active); for `COc1ccc(O[C@H]2C=C[C@@H](c3ccccc3)O[C@@H]2CO/N=C/C[C@@H]2C=C[C@H](OC(C)=O)[C@@H](COC(C)=O)O2)cc1`: 111% (inactive). The same measure for `CC(C)(C)OC(=O)C[C@@H]1C/C=C\C[C@@H](CC(=O)N[C@H](CO)Cc2ccccc2)C(=O)NC[C@@H](c2ccccc2)OC1=O`: 83% (inactive). For the compound `Cc1cc(NC(=O)CCN2CCN(Cc3ccccc3)CC2)ccc1Br`, the GFP response vs DMSO is 83.3% (inactive). With `CCc1noc(C)c1C(=O)Nc1nc(-c2ccccc2)cs1`, the GFP response vs DMSO was 115% (inactive). As to `CC1=C/C(=N\OS(=O)(=O)c2ccccc2)C=CC1=O`, the GFP response vs DMSO is 257% (active). Turning to `COc1ccccc1NC(=O)C[n+]1ccccc1`, the GFP response vs DMSO was 109% (inactive). `O=[N+]([O-])c1ccc(F)cc1Oc1nc(-c2cccnc2)nc2ccccc12`: the GFP response vs DMSO is 100% (inactive). The result for `CCOc1ccc(S(=O)(=O)Nc2ccc(OC)nc2)cc1` reads 98.1% (inactive).

As to `COc1ccc(OCc2cc(C(=O)N3CCCC3)no2)c2ccccc12`, the GFP response vs DMSO was 85.3% (inactive).

With `CC(=O)Nc1ccc(S(=O)(=O)Nc2ccc(N3CCCCC3)cc2)cc1`, the GFP response vs DMSO was 105% (inactive). Regarding `Cc1cccc(C)c1NC(=O)C(Cl)C(=O)c1ccccc1` (configuration not stated), the GFP response vs DMSO was 269% (active). In the case of `CC(=O)Nc1ccc(N2C(=O)CC(Sc3nccc(C)n3)C2=O)cc1` (configuration not stated), the GFP response vs DMSO is 89.5% (inactive). Consider `CCOCc1c(C(=O)N2CCN(Cc3ccc(Br)s3)CC2)oc2ccccc12`, for which the GFP response vs DMSO is 102% (inactive). As for `Cc1c(O)c(C)c2c(c1O)C(=O)C[C@@H](c1ccccc1)O2`, the GFP response vs DMSO is 99.7% (inactive).

For the compound `CC[C@@H](C)[C@@H]1CN([C@@H](C)CN2CCC[C@H]2CN2C(N)=NC[C@H]2C(C)C)C(=N)N1CCc1ccc(Cl)c(Cl)c1`, the GFP response vs DMSO is 102% (inactive). Regarding `Cc1ccc(CS(=O)Cc2ccc(C(=O)N3CCOCC3)o2)cc1` (configuration not stated), the GFP response vs DMSO is 103% (inactive).

On to `Cn1ncc(N2CCN(S(=O)(=O)c3ccc(Br)cc3)CC2)c(Cl)c1=O`, for which the GFP response vs DMSO is 170% (active).

Take `O=C(NCCc1ccccc1Cl)C1CCC(=O)N(CCCc2ccccc2)C1` (configuration not stated): the GFP response vs DMSO was 87.4% (inactive). `C[C@H]1CC[C@]2(O[C@@H](CCO)C[C@@H](O)[C@@H]2O)O1`: the GFP response vs DMSO is 105% (inactive).

On to `CCn1c(/C=C/c2ccc([N+](=O)[O-])o2)nc2ccccc2c1=O`, for which the GFP response vs DMSO was 358% (active). With `COc1ccc(Nc2ccc([N+](=O)[O-])cn2)cn1`, the GFP response vs DMSO was 89.6% (inactive). On to `Cc1cc(Oc2ccc(Cl)cc2)nc(SCC(=O)c2ccccc2)n1`, for which the GFP response vs DMSO is 103% (inactive). Take `O=C(CC1SC(=Nc2ccccc2F)N(CCN2CCOCC2)C1=O)Nc1ccc(F)cc1F` (configuration not stated): the GFP response vs DMSO is 126% (inactive). Regarding `COC(=O)c1ccc(N2CCOCC2)c(NC(=O)c2ccc(Br)o2)c1`, the GFP response vs DMSO is 84.3% (inactive). Regarding `Cc1cccc(C)c1NC(=O)C(c1ccccc1)N1CC(=O)Nc2ccccc21` (configuration not stated), the GFP response vs DMSO was 90.5% (inactive). The result for `O=C(Nc1cc(Cl)cc(Cl)c1)C(NCCCO)c1ccccc1` (configuration not stated) reads 99.3% (inactive).

In the case of `Cc1ccc(SC(CC(=O)c2ccc(C(C)(C)C)cc2)C(=O)O)cc1` (configuration not stated), the GFP response vs DMSO is 170% (active).

`COC(=O)c1cc(S(=O)(=O)NC2CCN(Cc3ccccc3)CC2)cn1C`: the GFP response vs DMSO is 95.7% (inactive). The same measure for `CN(CCO)Cc1csc2ccc(Br)cc12`: 106% (inactive); for `C#CCOCCOCCOCCNc1nc(N2CCN(C(=O)CCCCCCCCCCNC(=O)[C@H](CCCCN)n3cc(C)nn3)CC2)nc(N2CCN(C(=O)CCCCCCCCCCNC(=O)[C@H](CO)n3cc(CCCSC)nn3)CC2)n1`: 155% (active); for `O=C(Nc1cccc2ccccc12)c1onc2c1CCCC2`: 94% (inactive). Turning to `O=C(CSc1ncn[nH]1)Nc1ccc(Br)cc1Br`, the GFP response vs DMSO is 93.9% (inactive). The same measure for `Cc1ccc(C(=O)CSc2ccccc2C(=O)O)cc1`: 104% (inactive). Turning to `COc1ccc(CN2CN(C3CCCC3)CSC2=S)cc1`, the GFP response vs DMSO is 98.2% (inactive). Regarding `CCc1noc(C)c1C(=O)N1CCCSC1=Nc1ccccc1OC`, the GFP response vs DMSO was 101% (inactive). The same measure for `COC(=O)N/N=C/c1cn(CCCOc2ccc(C)cc2)c2ccccc12`: 89.7% (inactive); for `CCN1/C(=C\c2ccc3ccccc3[n+]2CC)Sc2cc(C)ccc21`: 501% [may fluoresce green] (active).
